NIH3T3 tox – Cytotoxic Profiling in NIH 3T3 Cell Line of Diverse Libraries Using Quantitative High-Throughput Screening. NIH 3T3 viability, CellTiter-Glo ATP luminescence, 48-72 h. Potency, µM (top dose mostly 96.7 µM), for inactives: at the top dose activity change, negative = cytotoxicity, actives largely listed as inhibitors. 94,000 compounds, 4.3% hits; further: nearly all actives have a fitted effect of over 55% in size
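Cytotoxicity was measured by CellTiter-Glo ATP luminescence after 48 or 72 h compound exposure at 37 °C. Mouse NIH 3T3 fibroblasts were seeded at 400 cells/well and dosed by 23 nL pin transfer.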
FLuc inh – Firefly luciferase inhibition profiling of diverse chemical library using quantitative high-throughput screening | Luciferin 4-monooxygenase (Photinus pyralis), P08659 | purified P. pyralis luciferase, luminescence, biochemical | Potency, µM (top dose mostly 115 µM), usual class: inhibitors | 76,000 compounds, 2.5% hits | AID 1347043, 2019; further: nearly all actives have a fitted effect of over 65% in size
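Purified P. pyralis luciferase (10nM final) in 50mM Tris acetate pH 7.5, 10mM Mg acetate, 0.01% Tween-20, 0.05% BSA with 10uM D-luciferin and 10uM ATP. Compounds titrated qHTS. Luminescence imaged on CCD.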
hNpr1 antagonist – Natriuretic polypeptide receptor (hNpr1) antagonism - Primary qHTS | Atrial natriuretic peptide receptor 1 (Homo sapiens), P16066 | HEK293 hNpr1 GloSensor cGMP, ANP-stimulated luminescence | Potency, µM (titrated, usually from 46.3 µM), for the others: at the highest dose activity change, negative = inhibition, hits mostly inhibitors | 76,000 compounds, 1.6% hits; calls by dose curve; further: nearly all actives have a fitted effect of over 60% in size
Target sequence (P16066 whole entry, looked up): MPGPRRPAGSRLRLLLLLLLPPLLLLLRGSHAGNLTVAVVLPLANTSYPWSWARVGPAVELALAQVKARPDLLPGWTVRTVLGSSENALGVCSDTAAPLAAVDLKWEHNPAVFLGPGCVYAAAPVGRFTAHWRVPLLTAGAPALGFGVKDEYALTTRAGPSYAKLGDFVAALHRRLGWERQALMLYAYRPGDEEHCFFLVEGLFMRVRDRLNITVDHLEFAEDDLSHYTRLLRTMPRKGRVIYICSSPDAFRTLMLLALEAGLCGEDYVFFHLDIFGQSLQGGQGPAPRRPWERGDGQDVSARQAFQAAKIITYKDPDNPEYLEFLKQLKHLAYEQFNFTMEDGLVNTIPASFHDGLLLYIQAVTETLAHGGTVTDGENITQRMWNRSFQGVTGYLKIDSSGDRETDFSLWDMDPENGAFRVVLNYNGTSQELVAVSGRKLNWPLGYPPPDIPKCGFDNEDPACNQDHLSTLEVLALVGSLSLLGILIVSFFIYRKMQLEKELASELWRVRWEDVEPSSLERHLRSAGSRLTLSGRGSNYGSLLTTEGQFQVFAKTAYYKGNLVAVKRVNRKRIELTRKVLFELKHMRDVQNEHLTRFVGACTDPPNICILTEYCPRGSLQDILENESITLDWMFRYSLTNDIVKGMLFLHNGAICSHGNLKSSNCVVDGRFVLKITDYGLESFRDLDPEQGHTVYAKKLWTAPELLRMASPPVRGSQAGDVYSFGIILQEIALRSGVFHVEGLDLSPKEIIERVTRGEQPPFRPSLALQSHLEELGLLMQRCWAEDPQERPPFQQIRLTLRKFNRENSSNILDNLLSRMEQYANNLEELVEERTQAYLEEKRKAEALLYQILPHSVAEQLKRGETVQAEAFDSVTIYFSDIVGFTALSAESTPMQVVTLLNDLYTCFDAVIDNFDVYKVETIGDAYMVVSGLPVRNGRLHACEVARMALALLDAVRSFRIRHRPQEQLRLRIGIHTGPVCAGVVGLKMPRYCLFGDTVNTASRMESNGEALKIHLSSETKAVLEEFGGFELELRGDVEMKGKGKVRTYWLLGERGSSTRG
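Compound pre-incubated 30 min at room temperature on GloSensor-loaded HEK293 cells stably carrying hNpr1 and the pGS-40F cGMP biosensor. Stimulation uses hNppA at 0.1 nM final; luminescence is taken at baseline and 20 min post-agonist.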
HEK293 tox – Cytotoxic Profiling in HEK 293 Cell Line of Diverse Libraries Using Quantitative High-Throughput Screening | Potency, µM (highest dose often 115 µM), for inactives: at the top dose activity change, negative = cytotoxicity, usual class: inhibitors | 94,000 compounds, 6.6% hits | HEK 293 viability, ATP luminescence (CellTiter-Glo), 48-72 h; further: nearly all actives have a fitted effect of over 60% in size
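CellTiter-Glo luminescence (cellular ATP) was read after 48 or 72 hr of compound exposure at 37 degree Celsius. Cells were HEK 293 plated at 250 cells/well.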
Active calls of the source: *; i = inactive; u = inconclusive; x = no result given; [ ] = remark or other dose. Rows were chosen to be rich in hits. Some 11% of all compounds tested hit in one or more screens of this group. Unless noted, the call rests on the fitted dose curve; in most records, active means well fitted curve in the direction sought with a large enough effect; inconclusive means small, poorly fitted or top-dose-only effect, or another doubt; inactive means no such curve, though single readings can be large; an effect the other way counts as inactive or inconclusive. On the % scale 0 is the no-effect control and ±100 the full control effect; potency means the concentration at half of the fitted maximal effect.

SMILES	NIH3T3 tox	FLuc inh	hNpr1 antagonist	HEK293 tox
CC(=O)NC[C@H]1C[C@@H]2CCN1C[C@@H]2c1cc(-c2cccs2)nn1C	u	i	1.9%[70.6 µM]	-5.3%[172 µM]
CSCC(=O)Nc1ccc2n(c1=O)C[C@H]1C[C@@H]2CN(C(=O)COc2ccccc2)C1	79.4µM*	i	-2.7%[70.6 µM]	-14.2%[172 µM]
COc1ccccc1-c1cc([C@H]2CN3CC[C@H]2C[C@@H]3CNS(=O)(=O)c2ccc(NC(C)=O)cc2)nc(C)n1	u	i	2.4%	-20.5%
Cn1nc(-c2ccccc2)cc1[C@H]1CN2CC[C@H]1C[C@@H]2CNC(=O)NCc1ccccc1	100µM*	i	-1.6%[70.6 µM]	u
COc1ccc(NC(=O)NC[C@H]2C[C@@H]3CCN2C[C@@H]3CN2CCN(c3ccccc3OC)CC2)cc1	u	i	-17.8%	89.1µM*
COc1ccc(-c2cc([C@H]3CN4CC[C@H]3C[C@@H]4CNC(=O)COc3ccccc3)n(C)n2)cc1	u	i	-26.5%	u
CCOC(=O)[C@H]1CN(S(=O)(=O)c2ccccc2)[C@]2(C)C(=O)N(CC(=O)N(C)C)c3ccccc3[C@H]12	u	x	x	-22.4%[57.5 µM]
COc1cc2c(cc1OCc1ccccc1)NC(=O)C21CCN(CC2CC2)CC1	31.6µM*	u	-1.3%[70.6 µM]	39.8µM*
Cc1nc(-c2ccco2)cc([C@H]2CN3CC[C@H]2C[C@@H]3CNCC2CCCCC2)n1	89.1µM*	i	-20.7%[70.6 µM]	112µM*
COc1cc2c(cc1OC1CCCC1)NC(=O)C21CCN(Cc2cccc(O)c2)CC1	25.1µM*	i	-9.5%[70.6 µM]	89.1µM*
COCCNC(=O)[C@H]1CN2CCC1C[C@@H]2Cn1cc(-c2ccc(OC)cc2)nn1 (stereo not given in full)	-32.7%[174 µM]	i	-2.3%[70.6 µM]	-10.1%[172 µM]
COc1ccc(-c2cc([C@H]3CN4CC[C@H]3C[C@@H]4CNS(=O)(=O)c3ccc(C)cc3)n(C)n2)cc1OC	22.4µM*	i	0.5%	39.8µM*
CCCNC(=O)OC[C@H]1C[C@@H]2CCN1C[C@@H]2c1cc(-c2ccc(OC)cc2)nn1C	u	i	6.7%[70.6 µM]	u
COc1cc2c(cc1OC1CCCC1)NC(=O)C21CCN(c2ccnc(C)n2)CC1	79.4µM*	i	-10.0%[70.6 µM]	u
COc1cc2c(cc1OCC1CC1)NC(=O)C21CCN(Cc2ccccc2O)CC1	39.8µM*	i	-17.5%[70.6 µM]	u
COc1cc2c(cc1OCc1ccccc1)N(C(=O)c1cc3ccccc3n1C)CC21CCN(C)CC1	12.6µM*	i	-1.8%	25.1µM*
CCOC(=O)[C@@H]1[C@H]2c3ccccc3N(CCOC)C(=O)[C@H]2N(C(=O)C2CCC2)[C@@H]1c1ccccc1	u	x	x	50.1µM*
CC[C@H]1CN2CC[C@H]1C[C@@H]2CNC(=O)c1ccc2ccccc2c1	u	i	-12.0%[70.6 µM]	u
CC[C@H]1CN2CC[C@H]1C[C@@H]2CNC(=O)c1cccc(F)c1	-23.4%[230 µM]	i	3.8%[70.6 µM]	u
CN1CCN(C(=O)Cc2c[nH]c3ncc(-c4ccc(Cl)cc4)cc23)CC1	28.2µM*	22.4µM*	-14.6%[70.6 µM]	100µM*
COc1cc2c(cc1OCC1CC1)NC(=O)C21CCN(c2nc(C)cc(C)n2)CC1	u	i	5.1%[70.6 µM]	u
COc1ccc(CC(=O)N2CCN(CCn3nc4n(c3=O)CCCC4)CC2)cc1	-13.4%	x	x	-0.6%
COc1ccccc1-c1cc([C@H]2CN3CC[C@H]2C[C@@H]3COC(=O)NC2CCCCC2)nc(C)n1	u	i	-1.9%	11.2µM*
Cn1nc(-c2ccc3ccccc3c2)cc1[C@H]1CN2CC[C@H]1C[C@@H]2CNC(=O)c1cccs1	25.1µM*	u	-4.2%	20µM*
COc1cc2c(cc1OC1CCCC1)NC(=O)C21CCN(Cc2ccncc2)CC1	u	i	-5.9%[70.6 µM]	u
SMILES	NIH3T3 tox	FLuc inh	hNpr1 antagonist	HEK293 tox
COc1cc2c(cc1Oc1ccccc1)NC(=O)C21CCN(Cc2ccccc2)CC1	28.2µM*	i	u	28.2µM*
COc1ncccc1-c1cnc2[nH]cc(CC(=O)N3CCN(C)CC3)c2c1	u	i	3.4%[70.6 µM]	-24.6%[172 µM]
COc1ccc(CC(=O)N2CCCN(CCn3nc4n(c3=O)CCCC4)CC2)cc1	-24.9%	x	x	-1.9%
CC[C@H]1CN2CC[C@H]1C[C@@H]2CNCc1ccc(C(F)(F)F)cc1	89.1µM*	i	-0.9%[70.6 µM]	u
Cc1nc(-c2ccc(F)cc2)cc([C@H]2CN3CC[C@H]2C[C@@H]3CNC(=O)c2ccco2)n1	100µM*	i	7.9%[70.6 µM]	u
COc1ccc(-c2cc([C@H]3CN4CC[C@H]3C[C@@H]4CNCc3ccccn3)n(C)n2)cc1	u	i	0.5%[70.6 µM]	-10.4%[172 µM]
CC[C@H]1CN2CC[C@H]1C[C@@H]2CNCc1ccc(OC)cc1	-24.0%[230 µM]	i	-4.0%[70.6 µM]	u
COc1ccc(-c2cc([C@H]3CN4CC[C@H]3C[C@@H]4CNC(=O)CSCC(=O)O)nc(C)n2)cc1OC	i	i	11.4%	-20.5%
CC(=O)Nc1ccc(S(=O)(=O)N2C[C@@H]3C[C@H](C2)c2c(-c4cccs4)ccc(=O)n2C3)cc1	-21.8%	i	-3.7%	-1.7%
COc1ccc(NC(=O)NC[C@H]2C[C@@H]3CCN2C[C@@H]3c2cc(-c3ccccc3)nn2C)cc1	u	i	-6.2%	28.2µM*
Cc1nc(-c2ccco2)cc([C@H]2CN3CC[C@H]2C[C@@H]3CNC(=O)C(C)(C)C)n1	-18.6%[174 µM]	i	0.1%[70.6 µM]	-17.3%[172 µM]
Cc1nc(-c2ccc(F)cc2)cc([C@H]2CN3CC[C@H]2C[C@@H]3CNC(=O)NCc2ccccc2)n1	u	i	1.7%	u
Cn1cc(-c2cnc3[nH]cc(CC(=O)N4CCN(Cc5ccccc5)CC4)c3c2)cn1	39.8µM*	u	-7.8%[70.6 µM]	u
COc1ccccc1N1CCN(C[C@H]2CN3CC[C@H]2C[C@@H]3CNC(=O)Nc2ccsc2)CC1	u	i	2.0%	-11.7%
COc1ccc(C(=O)N2CC3(CCN(C)CC3)c3cc(OC)c(OCc4ccccc4)cc32)cn1	u	i	4.5%	79.4µM*
O=S(=O)(NC[C@H]1C[C@@H]2CCN1C[C@@H]2CN1CCc2ccccc21)c1ccccc1	56.2µM*	i	-13.8%[70.6 µM]	56.2µM*
O=C(NC1CCCCC1)OC[C@H]1C[C@@H]2CCN1C[C@@H]2c1cc(C2CCCC2)nc(-c2ccncc2)n1	u	i	u	u
Cn1nc(C2CCCC2)cc1[C@H]1CN2CC[C@H]1C[C@@H]2CNC(=O)Nc1ccccc1	u	i	5.7%[70.6 µM]	100µM*

Screens from PubChem.
